Source: ChEMBL document CHEMBL3988442, “University of Dundee, Small-Polar-MMV Screening Library” (2021)
The campaign covered roughly 69,000 compounds. About 420 (0.61%) showed an effect of 50% or more. Only a selection was taken, and strong results are over-represented in it overall.

target: T1, Histidine--tRNA ligase (Leishmania infantum) (UniProt A4I591); test: Leishmania infantum Histidine tRNA synthetase (LdHisRS); assay type: functional; set-up: scale not given: in the data most compounds retested in dose-response had high values; details: 30 µM
T1 sequence (whole entry): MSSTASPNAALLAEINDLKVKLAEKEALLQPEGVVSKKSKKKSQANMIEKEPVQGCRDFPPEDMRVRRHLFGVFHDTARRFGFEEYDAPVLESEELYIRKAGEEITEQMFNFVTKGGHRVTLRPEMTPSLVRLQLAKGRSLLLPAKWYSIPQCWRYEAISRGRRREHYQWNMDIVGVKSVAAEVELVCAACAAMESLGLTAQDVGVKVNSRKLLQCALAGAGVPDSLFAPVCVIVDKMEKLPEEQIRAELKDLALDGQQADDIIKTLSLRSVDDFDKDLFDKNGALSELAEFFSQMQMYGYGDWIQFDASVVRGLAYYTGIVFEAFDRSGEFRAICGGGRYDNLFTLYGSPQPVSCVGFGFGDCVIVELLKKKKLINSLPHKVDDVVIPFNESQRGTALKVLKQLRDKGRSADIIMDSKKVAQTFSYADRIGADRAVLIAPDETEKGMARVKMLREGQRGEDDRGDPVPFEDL

| Structure (SMILES) | Percent Effect |
| --- | --- |
| Cc1nc(COC[C@@]23CCC[C@@H]2CN(Cc2nccs2)C3)cs1 | 15.8% |
| COCCCN(C)C(=O)Cn1cccc(OC)c1=O | 107% |
| COCCCSc1ccc(NCc2scnc2C)cc1 | 9.09% |
| O=C(c1cnccn1)N1CCN2C[C@H](OCc3ccccc3)C[C@H]2C1 | 15.1% |
| CCC(=O)Nc1ccc2c(c1)C1(CCOCC1)CN2CCOC | 46% |
| CC(Nc1nc(-c2ccncc2)nc2c1CCNC2)c1ccccc1 (stereo not drawn) | 54.1% |
| CCC(=O)NCC(=O)Nc1c(C)cnn1Cc1cc(F)ccc1F | 14.5% |
| O=C1[C@H]2CN(C3CCOCC3)C[C@H]2CN1Cc1cccc(F)c1 | 19.7% |
| O=C(NC1CC1)[C@@H]1CCO[C@@H]2CCN(CCc3ccccc3)C[C@@H]21 | 15.1% |
| O=C([C@H]1C[C@@H]2CN(c3ncc(F)cn3)C[C@H]1O2)N1CCOCC1 | 5.94% |
| Cc1nc(CN2C[C@@H]3CN(c4ncc(F)cn4)C[C@@H]3C2=O)cs1 | 19.7% |
| CN(C)C(=O)CN1C[C@@H]2CC[C@H](C1)N(Cc1cc(F)ccc1F)C2 | 1.91% |
| COc1ccc(CNCC2CCN(c3ccccc3OC)C2)cc1O (stereo not drawn) | 16.1% |
| Cc1ccc(N2CC[C@@H]3O[C@@H](c4ccncn4)C[C@H]3C2)nn1 | 16.2% |
| Brc1ccc(C2(CNCc3cc[nH]c3)CCOCC2)cc1 | 52.1% |
| O=C(NCc1cccs1)[C@@H]1CC[C@@H]2[C@@H](CCN2c2ncccn2)O1 | 17.9% |
| O=C(c1ccsc1)N1C[C@@H]2CCN(C(=O)c3cccc(F)c3)[C@@H]2C1 | 11.7% |
| CCCn1nc2c(cc1=O)CN(CCN1CCCC1=O)CC2 | 23.7% |
| CCc1ncc2c(n1)CN(Cc1nnc(Cc3ccccc3)o1)CC2 | 31.2% |
| COc1cc(CC(=O)Nc2cccc(C(=O)N(C)C)n2)ccc1C | 54% |
| CCCN(C(=O)c1cccnc1)c1nc2c(s1)CCc1c-2cnn1C | 101% |
| Cc1n[nH]c(C)c1-c1c(C#N)c(N)nc2c1CCc1[nH]ccc1-2 | 108% |
| c1cnc(N2CCO[C@H]3CN(Cc4csnn4)C[C@H]32)cn1 | 26.3% |
| CC(C)c1nc(CN2CCC(CO)CC2)cs1 | 13.2% |
| COCCn1cc(NC(=O)NC(C)CCc2ccccc2)ccc1=O (stereo not drawn) | 98.3% |

| Structure (SMILES) | Percent Effect |
| --- | --- |
| Cc1ccc(Cl)cc1NC(=O)Cn1cc(C(=O)O)ccc1=O | 6.67% |
| CN(C)S(=O)(=O)N1C[C@@H]2CC[C@H](C1)N(CCC(=O)NCc1ccco1)C2 | 13.6% |
| Cc1ccc(N2C[C@H]3OCC[C@H]3[C@H](C(=O)NC3CCC3)C2)nn1 | 11.8% |
| CC(NC(=O)N1CCC(OCc2ccccc2)CC1)c1nncn1C (stereo not drawn) | 20.3% |
| O=C1CC(c2cccnc2)c2c(c(C(=O)O)cn2-c2ccccc2F)N1 (stereo not drawn) | 20.6% |
| CN(Cc1ccco1)C(=O)c1ccc(=O)n(C)c1 | 14.9% |
| COc1ccc(-n2c(CO)nc3ccccc32)cc1CO | 34.3% |
| CCCn1nc2c(cc1=O)CN(Cc1nnc(C3CC3)o1)CC2 | 24.5% |
| NC(=O)[C@@H]1CN2CCN(C(=O)C3CC3)C[C@@H]2[C@H]1c1ccccc1 | 2.04% |
| O=C1[C@H]2CN(CC3CCOCC3)C[C@H]2CN1c1ccsc1 | 8% |
| Cc1nc[nH]c1CN1CCN(C(=O)CN2CCCC2)[C@H]2CS(=O)(=O)C[C@H]21 | 15.6% |
| Cc1noc([C@@H]2C[C@@H]3CCN(c4nnc(C)s4)C[C@H]3O2)n1 | 13.5% |
| COc1ccc(C(C)=O)cc1CN1CCn2cccc2C1C (stereo not drawn) | 52.7% |
| CCN1CC2(CCOCC2)c2cc(NS(=O)(=O)CC)ccc21 | 75.2% |
| CN(C)C[C@H]1OC[C@@H]2CCN(S(=O)(=O)c3ccc(F)cc3)C[C@@H]21 | -4.59% |
| CS(=O)(=O)NCC1CCCN(C(=O)Nc2cccc3ccccc23)C1 (stereo not drawn) | 33% |
| O=S(=O)(C1CC1)N1CCO[C@H]2[C@H](OCCN3CCCC3)CC[C@@H]21 | 15.1% |
| CC(C)N1C[C@@H]2OCC(=O)N(Cc3ccccc3)[C@@H]2C1 | 8.11% |
| Cc1nc2c(c(=O)[nH]1)CN(C(=O)CC[C@@H]1CCCN3CCCC[C@H]13)C2 | 3.54% |
| O=C1CC(c2ccc(C(=O)O)cc2)c2ncn(-c3cccnc3)c2N1 (stereo not drawn) | 30% |
| Cc1cc(NC(=O)CN2CCc3nn(C)c(=O)cc3C2)no1 | 100% |
| O=C([C@H]1C[C@H]2OCC[C@H]2N(Cc2ccco2)C1)N1CCCO1 | 22.2% |
| Cc1ccccc1-c1noc(CN2CCc3nn(C)c(=O)cc3C2)n1 | 103% |
| CC(C)Oc1ccccc1C1CC(=O)Nc2c1cnn2C (stereo not drawn) | -14.3% |
| CN1CCN(C(=O)[C@H]2C[C@@H]3CCN(c4ncc(F)cn4)C[C@@H]3O2)CC1 | 7.55% |

| Structure (SMILES) | Percent Effect |
| --- | --- |
| CCO[C@@H]1C[C@H]2CN(S(=O)(=O)c3cccs3)CCN2C1 | 7.89% |
| Cc1ncsc1CN1CC[C@H]2OCC[C@@]2(C(=O)N2CCCO2)C1 | 16.8% |
| CN1C(=O)[C@H]2CC[C@@H]1CN(C(=O)Nc1ccccc1C(F)(F)F)C2 | 7.84% |
| NC(=O)C1=NC2=NS(=O)(=O)c3ccccc3N2N1Cc1ccccc1Cl | 37.1% |
| Cc1cc(=O)n(C)cc1NC(=O)Cc1ccc(C(F)(F)F)cc1 | 107% |
| N#Cc1ccc(C(=O)N2C[C@H](OCc3cccnc3)[C@H]3COC[C@H]32)cc1 | 6.94% |
| CCN1C(=O)CO[C@@H]2CN(C(=O)C3CCOCC3)C[C@H]21 | 20.6% |
| Cc1nc(C)n(CC2CCCN2Cc2nc3ccccc3nc2C)n1 (stereo not drawn) | 17.6% |
| CN(C(=O)CN1CCc2nn(C)c(=O)cc2C1)c1nccs1 | 65.9% |
| O=C1CO[C@H]2CN(Cc3ccc(F)c(F)c3)C[C@H]2N1 | 1.35% |
| CC(C)(C)CC(=O)N1CC[C@H]2NC(=O)N(Cc3ccccc3)C(=O)[C@H]21 | 30.6% |
| Cc1ccccc1OCC1CCCN(c2cc(N)nc(N)n2)C1 (stereo not drawn) | 72.3% |
| Cc1ccc(NS(=O)(=O)c2cnn(Cc3ccccc3)c2)c(C(=O)O)c1 | 23.9% |
| CC(C)c1nc(CN2CCCCC2)cs1 | 0% |
| Cc1ccc([C@@]2(O)CC[C@@H]3CN(S(=O)(=O)c4cn(C)nc4C)C[C@@H]32)cc1 | -15.8% |
| CC(=O)N1CC[C@H]2OCC[C@@H](C(=O)Nc3cccnc3C)[C@@H]2C1 | 17.3% |
| Cn1nc2c(cc1=O)CN(Cc1nc(-c3ccsc3)no1)CC2 | 27.6% |
| CCC1=N[C@@]2(CC[C@@H]3CN(Cc4ccc(F)cc4)C[C@@H]32)C(=O)N1C | 8.18% |
| CCN1C[C@H]2CCN(C(=O)Cc3cccc(OC)c3)CC[C@H]2S1(=O)=O | 19.2% |
| O=S(=O)(N1CCCC1)N1CC[C@H](c2ccccc2)[C@H]2NCCCC[C@H]21 | 26.3% |
| COc1ccc(CN2C[C@@H]3CN(Cc4ccncc4)C[C@@H]3C2=O)cc1 | 13.6% |
| CCn1nc2c(cc1=O)CN(Cc1nc3ccccc3c(=O)[nH]1)CC2 | 25% |
| CCOc1ccc(-c2c(C#N)c(N)nc3c2COCC3)cn1 | 21.7% |
